A short description of assay [1]: NCI Yeast Anticancer Drug Screen. Data for the rad50 strain (AID 155).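 Note: 0% = growth of vehicle-only cultures of the same strain.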 Particulars: S. cerevisiae rad50 strain growth inhibition, stronger effect = higher value. The method, boiled down: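 Yeast carrying a defined DNA repair defect were exposed to test compounds, and growth was compared with vehicle-treated controls to give percent inhibition.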
A short description of assay [2]: NCI Yeast Anticancer Drug Screen. Data for the mec2-1 strain (AID 157). Particulars: S. cerevisiae mec2-1 strain, stronger effect = higher value. The method, boiled down: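 Growth inhibition is read against vehicle-treated controls after compound exposure of the mec2-1 yeast strain, which is defective in DNA damage repair or cell cycle control.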
A short description of assay [3]: NCI Yeast Anticancer Drug Screen. Data for the sgs1 mgt1 strain (AID 161).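 Note: 0% = growth of cultures given vehicle only.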 As to conditions: S. cerevisiae sgs1 mgt1 strain, stronger effect = higher value. In outline: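 This yeast growth screen uses a strain with defined DNA-repair lesions; compound-treated growth is compared with vehicle-treated growth.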
A short description of assay [4]: NCI Yeast Anticancer Drug Screen. Data for the cln2 rad14 strain (AID 165).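 Note: 0% = growth equal to vehicle treated cultures.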 As to conditions: S. cerevisiae cln2 rad14 strain, stronger effect = higher value. In outline: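 Growth inhibition, relative to vehicle-treated controls, is the read-out. The test organism is a yeast strain with defined genetic alterations, cln2 rad14.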
Assay [5] can be described thus: NCI Yeast Anticancer Drug Screen. Data for the bub3 strain (AID 167). As to conditions: S. cerevisiae bub3 mutant strain, stronger effect = higher value. The method, boiled down: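 Compounds were applied to a genetically altered yeast strain carrying a cell-cycle control defect. Growth inhibition was scored against vehicle-treated controls.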
Assay [6] can be described thus: NCI Yeast Anticancer Drug Screen. Data for the mlh1 rad18 strain (AID 175). Particulars: S. cerevisiae mlh1 rad18 strain growth inhibition, stronger effect = higher value. In outline:
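Cells of a genetically altered yeast strain, deficient in DNA damage repair, were treated with compound. Their growth was then compared with that of vehicle-treated cultures to give inhibition.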

The mark [7] stands for this setting: at 5.0 µM (retest, dose inferred, filed as 0.5).
The mark [8] stands for this setting: at 50.0 µM (retest, dose inferred, filed as 5.0).

We go through nine compounds from PubChem BioAssay (NCI).

This is part of a sample that, as a whole, favours compounds with a hit. Of some 79,000 tested, about 15% had one in any assay. A number with no mark means an inactive call. Active and inactive are the calls of the source. Cut-off read from the data, not from the text of the source: active = growth inhibition above about 70%; inactive = the rest.

With `CN(C=O)c1ccc2c(c1)Cc1ccccc1-2`, the growth inhibition in assay [1] (setting [7]) was 14%; in assay [1] (setting [8]), 80% (active); in assay [1] (at 50.0 µM), 47.7%; in assay [2] (setting [7]) it was 4%; in assay [2] (setting [8]), 22%; in assay [2] (at 50.0 µM), 24.8%. For the same compound, the growth inhibition in assay [3] (setting [7]) is 27%; in assay [3] (setting [8]) it was 82% (active); in assay [3] (at 50.0 µM), 44.9%; in assay [4] (setting [7]), 2%; in assay [4] (setting [8]), 40%; in assay [4] (at 50.0 µM), 58.8%. For the same compound, the growth inhibition in assay [5] (setting [7]) was 15%; in assay [5] (setting [8]), 55%; in assay [5] (at 50.0 µM) it was 22.2%; in assay [6] (setting [7]), 13%; in assay [6] (setting [8]), 74% (active); in assay [6] (at 50.0 µM) it was 82% (active).
Consider `COc1cccc(N2C(=O)C3CC(CC(C)(C)C)c4c([nH]c5ccccc45)C3C2=O)c1` (configuration not stated), for which the growth inhibition was 10% in assay [1] (setting [7]); 33% in assay [1] (setting [8]); 33.6% in assay [1] (at 50.0 µM); 10% in assay [2] (setting [7]); 22% in assay [2] (setting [8]); 27.6% in assay [2] (at 50.0 µM). In addition, the growth inhibition in assay [3] (setting [7]) is 13%; in assay [3] (setting [8]), 20%; in assay [3] (at 50.0 µM) it was 35.9%; in assay [4] (setting [7]), -4%; in assay [4] (setting [8]), 33%; in assay [4] (at 50.0 µM), 19.7%. The growth inhibition in assay [5] (setting [7]) is 13%; in assay [5] (setting [8]), 11%; in assay [5] (at 50.0 µM), 63.4%; in assay [6] (setting [7]), 8%; in assay [6] (setting [8]) it was 30%; in assay [6] (at 50.0 µM) it was 23.3%.
As for `OCc1cccc2c1Oc1ccccc1S2`, the growth inhibition was 2% in assay [1] (setting [7]); 55% in assay [1] (setting [8]); 52.4% in assay [1] (at 50.0 µM); 4% in assay [2] (setting [7]); 63% in assay [2] (setting [8]); -25.4% in assay [2] (at 50.0 µM). Besides, the growth inhibition was 1% in assay [3] (setting [7]); 66% in assay [3] (setting [8]); -10.3% in assay [3] (at 50.0 µM); -5% in assay [4] (setting [7]); 17% in assay [4] (setting [8]); -59.5% in assay [4] (at 50.0 µM). In addition, the growth inhibition in assay [5] (setting [7]) was 11%; in assay [5] (setting [8]) it was 73% (active); in assay [5] (at 50.0 µM) it was -37.5%; in assay [6] (setting [7]) it was 4%; in assay [6] (setting [8]), 71% (active); in assay [6] (at 50.0 µM) it was 2.9%.
`NC(=O)/C(=N\NC(=O)c1cc2ccccc2cc1O)C1C(=O)N(c2ccccc2)N=C1N` (configuration not stated): the growth inhibition in assay [1] (setting [7]) was 15%; in assay [1] (setting [8]) it was 15%; in assay [1] (at 50.0 µM) it was 71.5% (active); in assay [2] (setting [7]) it was 6%; in assay [2] (setting [8]) it was 6%; in assay [2] (at 50.0 µM) it was 43.4%. For the same compound, the growth inhibition is 7% in assay [3] (setting [7]); 7% in assay [3] (setting [8]); 20.7% in assay [3] (at 50.0 µM); 16% in assay [4] (setting [7]); 16% in assay [4] (setting [8]); 11.7% in assay [4] (at 50.0 µM). Further, the growth inhibition is 2% in assay [5] (setting [7]); 2% in assay [5] (setting [8]); 50.1% in assay [5] (at 50.0 µM); 25% in assay [6] (setting [7]); 25% in assay [6] (setting [8]); 67.4% in assay [6] (at 50.0 µM).
Regarding `O=C1c2ccccc2C(=O)c2sccc21`, the growth inhibition in assay [1] (setting [7]) is -97%; in assay [1] (setting [8]) it was 91% (active); in assay [1] (at 50.0 µM), 95.8% (active); in assay [2] (setting [7]), -36%; in assay [2] (setting [8]), 51%; in assay [2] (at 50.0 µM), 84.8% (active). Besides, the growth inhibition is -43% in assay [3] (setting [7]); 62% in assay [3] (setting [8]); 93.8% (active) in assay [3] (at 50.0 µM); -56% in assay [4] (setting [7]); 32% in assay [4] (setting [8]); 56.3% in assay [4] (at 50.0 µM). Moreover, the growth inhibition in assay [5] (setting [7]) was -36%; in assay [5] (setting [8]), 90% (active); in assay [5] (at 50.0 µM), 90.5% (active); in assay [6] (setting [7]), -75%; in assay [6] (setting [8]), 92% (active); in assay [6] (at 50.0 µM), 93.9% (active).
On to `Nc1ccc(Cc2ccc(Cl)cc2)cc1`, for which the growth inhibition is -156% in assay [1] (setting [7]); 93% (active) in assay [1] (setting [8]); 99.2% (active) in assay [1] (at 50.0 µM); -51% in assay [2] (setting [7]); 96% (active) in assay [2] (setting [8]); 99% (active) in assay [2] (at 50.0 µM). The growth inhibition in assay [3] (setting [7]) is -66%; in assay [3] (setting [8]) it was 95% (active); in assay [3] (at 50.0 µM), 99.3% (active); in assay [4] (setting [7]) it was -60%; in assay [4] (setting [8]) it was 94% (active); in assay [4] (at 50.0 µM), 97.9% (active). The growth inhibition in assay [5] (setting [7]) was -66%; in assay [5] (setting [8]), 95% (active); in assay [5] (at 50.0 µM) it was 98.8% (active); in assay [6] (setting [7]) it was -129%; in assay [6] (setting [8]) it was 95% (active); in assay [6] (at 50.0 µM), 99.2% (active).
Turning to `COC(=O)C1CCC(c2ccccc2)CC1C(=O)OC` (configuration not stated), the growth inhibition in assay [1] (setting [7]) is 2%; in assay [1] (setting [8]), 10%; in assay [1] (at 50.0 µM) it was 24.9%; in assay [2] (setting [7]), 0%; in assay [2] (setting [8]), 6%; in assay [2] (at 50.0 µM) it was 20.9%. The growth inhibition in assay [3] (setting [7]) is 1%; in assay [3] (setting [8]), 12%; in assay [3] (at 50.0 µM), 33%; in assay [4] (setting [7]), 5%; in assay [4] (setting [8]), 12%; in assay [4] (at 50.0 µM) it was 24%. The growth inhibition was 25% in assay [5] (setting [7]); 31% in assay [5] (setting [8]); 71.2% (active) in assay [5] (at 50.0 µM); -3% in assay [6] (setting [7]); 9% in assay [6] (setting [8]); 28.6% in assay [6] (at 50.0 µM).
Regarding `COC(CCC[N+](C)(C)C)CC[N+](C)(C)C` (configuration not stated), the growth inhibition in assay [1] (setting [7]) is 11%; in assay [1] (setting [8]), 81% (active); in assay [1] (at 50.0 µM), 95.9% (active); in assay [2] (setting [7]), -9%; in assay [2] (setting [8]), 83% (active); in assay [2] (at 50.0 µM), 97.6% (active). Further, the growth inhibition in assay [3] (setting [7]) is -7%; in assay [3] (setting [8]), 78% (active); in assay [3] (at 50.0 µM), 97.8% (active); in assay [4] (setting [7]), 1%; in assay [4] (setting [8]) it was 70% (active); in assay [4] (at 50.0 µM), 95.9% (active). Moreover, the growth inhibition in assay [5] (setting [7]) is -9%; in assay [5] (setting [8]), 70% (active); in assay [5] (at 50.0 µM), 97.1% (active); in assay [6] (setting [7]), 8%; in assay [6] (setting [8]), 81% (active); in assay [6] (at 50.0 µM) it was 96.5% (active).
As for `CCC(c1cccc(O)c1)C(CC)c1cccc(O)c1` (configuration not stated), the growth inhibition in assay [1] (setting [7]) is 28%; in assay [1] (setting [8]) it was 55%; in assay [1] (at 50.0 µM), 57.2%; in assay [2] (setting [7]), 19%; in assay [2] (setting [8]), 67%; in assay [2] (at 50.0 µM) it was 60.9%. The growth inhibition in assay [3] (setting [7]) is 51%; in assay [3] (setting [8]), 76% (active); in assay [3] (at 50.0 µM), 39.4%; in assay [4] (setting [7]), 50%; in assay [4] (setting [8]) it was 74% (active); in assay [4] (at 50.0 µM), 48.9%. Moreover, the growth inhibition in assay [5] (setting [7]) is 59%; in assay [5] (setting [8]) it was 88% (active); in assay [5] (at 50.0 µM) it was 66.3%; in assay [6] (setting [7]), 17%; in assay [6] (setting [8]), 55%; in assay [6] (at 50.0 µM), 92.8% (active).
